Assay outcomes (PubChem)
rCAG binder = r(CAG) repeat RNA binding; actives 1.3% (n = 370,000); inhibition, % at 3 µM; TO-PRO-1 dye displacement fluorescence;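 active means inhibition above the plate cutoff, the mean of all test compounds on that plate plus 3 SD, cut at about 35% in these data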;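 further: 0% = DMSO alone and 100% = 100 µM mitoxantrone as full dye displacement; higher means more dye released from RNA so lower well fluorescence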
PRMT1 inh = inhibitors of human PRMT1. recombinant PRMT1, activity-based probe fluorescence polarization. Q99873. actives 1.3% (n = 370,000). inhibition, % at 2.79 µM;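 active means inhibition above about 21% made by adding two undisclosed values, limit read from the data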
TLR4-MyD88 BLA = inhibitors of human TLR4-MyD88 binding; O00206+Q99836; inhibition, % at 8.4 µM; HeLa CL3-4 TLR4/MyD88 BLA complementation, FRET ratio; actives 0.18% (n = 200,000); in the data active means inhibition above about 25%;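 further: 0% = vehicle and 100% = reference inhibitor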
NOD2-RIPK2 inh = NOD2-RIPK2 protein interaction inhibition | O43353 | CHO BLA complementation NOD2-RIPK2, CCF4 ratio | inhibition, % at 4.98 µM | actives 0.38% (n = 360,000) | AID 624267; in the data active means inhibition above about 21%;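 further: 0% = vehicle only and 100% = reference blocker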
ABHD5-PLIN5 inh = inhibitors of human ABHD5-perilipin-5 interaction; Q00G26+Q8WTS1; Split G. princeps luciferase complementation, luminescence, 4 h; inhibition, % at 4 µM; actives 0.78% (n = 360,000); AID 602281;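 active means inhibition above the mean inhibition across every tested compound plus 3 SD, cut at about 22% in these data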;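 further: 0% = DMSO only wells and the 100% control is not disclosed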
TLR9-MyD88 inh = TLR9-MyD88 interaction inhibition; AID 504734; inhibition, % at 4.98 µM; CHO BLA complementation TLR9-MyD88, CCF4 FRET ratio; Q9NR96+Q99836; actives 0.21% (n = 340,000);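 active means inhibition above the mean over all tested compounds plus 3 SD, cut at about 21% in these data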;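 further: 0% = DMSO only wells and 100% = clavulanate BLA inhibitor control wells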
ABHD5 PLIN5 conf = confirmation of human ABHD5-PLIN5 interaction inhibitors. shares compounds with ABHD5-PLIN5 inh. biochemical ABHD5-PLIN5 interaction, luminescence. inhibition, % at 4 µM. actives 67% (n = 2,200). AID 651612; in the data active means inhibition above about 23%;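 further: 0% = DMSO vehicle wells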
HNF4 split-luc = counter-screen for ABHD5-PLIN5 inhibitors: HNF4 split-luciferase; shares compounds with ABHD5-PLIN5 inh; HNF4 dimerization, luminescence, biochemical; actives 77% (n = 2,200); inhibition, % at 4 µM; AID 651674;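 active means mean inhibition across replicate wells exceeding the computed hit threshold, cut at about 13% in these data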;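 further: light from luciferase halves that rejoin when HNF4 fusion proteins dimerize; 0% = DMSO only wells and the 100% control is not given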
Target sequence (P41235 whole entry, looked up, the tested form may be a part): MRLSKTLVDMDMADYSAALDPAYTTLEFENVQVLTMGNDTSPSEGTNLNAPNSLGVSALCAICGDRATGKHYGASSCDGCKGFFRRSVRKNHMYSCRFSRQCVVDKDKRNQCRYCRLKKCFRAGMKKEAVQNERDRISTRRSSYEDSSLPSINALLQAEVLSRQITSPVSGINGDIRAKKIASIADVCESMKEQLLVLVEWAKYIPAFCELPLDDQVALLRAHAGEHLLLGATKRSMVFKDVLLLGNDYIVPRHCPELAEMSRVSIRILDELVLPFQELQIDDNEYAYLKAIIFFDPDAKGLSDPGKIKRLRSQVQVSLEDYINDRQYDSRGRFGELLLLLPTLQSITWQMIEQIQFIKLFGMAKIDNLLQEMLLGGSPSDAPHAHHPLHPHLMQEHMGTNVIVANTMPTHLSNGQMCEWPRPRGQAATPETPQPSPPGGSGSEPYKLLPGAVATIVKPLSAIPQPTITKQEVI
Starred values were filed as active, the others as inactive; · = not tested or not shown; ! = not confirmed by another sample. The list is not random: actives were taken first. Their share in the collection is about 3.3%.

SMILES	rCAG binder	PRMT1 inh	TLR4-MyD88 BLA	NOD2-RIPK2 inh	ABHD5-PLIN5 inh	TLR9-MyD88 inh	ABHD5 PLIN5 conf	HNF4 split-luc
C=C[C@]1(C)C[C@@H](OC(=O)CSCCN(CC)CC)[C@]2(C)C(C)CC[C@]3(CCC(=O)[C@H]32)[C@@H](C)[C@@H]1O (some centres not stated)	-3	0	·	-17	23*!	1	33*	1
COc1ccc(S(=O)(=O)N(C(=O)c2ccco2)c2cc3sc(=O)oc3c3ccccc23)cc1	98*	94*	-6	-21	97*	-12	-24	110*
Nc1c(C(=O)Nc2cccc(Cl)c2Cl)sc2nc(-c3cccnc3)ccc12	2	9	5	0	7	7	·	·
Clc1ccccc1Nc1nc(NCC2CC2)nc2ccsc12	3	2	·	7	4	·	·	·
CN1CCN(CC#CCn2c3ccccc3c3ccccc32)CC1	-5	0	-7	-7	23*	0	12	1
CC(=C/C(=O)O)/C=C/c1ccco1	2	0	4	4	25*	-4	10	17*
Cc1ccc(O)c(NC(=O)/C=C/C(=O)O)c1	0	6	10	5	-1	7	·	·
O=C(Nc1cccc(Cl)c1)c1cc(S(=O)(=O)N2CCOCC2)cs1	3	-1	·	-11	-2	-1	·	·
COc1ccc(CNC(=O)CN2CCC(NC(=O)c3cccc(OC)c3)CC2)cc1	1	2	·	-17	0	9	·	·
O=C(O)c1ccc(COc2ccccc2/C=C2\NC(=O)N(Cc3ccc(F)cc3)C2=O)cc1	9	-1	2	-4	-3	-3	·	·
O=C(CCNC(=O)c1ccc([N+](=O)[O-])cc1)Oc1ccc(F)c(F)c1	4	-2	·	2	-6	-6	·	·
COc1ccc(-c2nc(CN3CCN(c4cc(C)nc(C)c4)CC3)c(C)o2)c2ccccc12	8	2	1	5	25*	-4	12	1
O=C1/C(=C\c2ccc(Cl)cc2)CCC1CNc1ccc(Cl)cc1 (configuration not stated)	8	21	·	0	37*	2	60*	80*
COc1ccc(C(=O)N[C@H](C(=O)OCCCOC(=O)[C@@H](NC(=O)c2ccc(OC)cc2)C(C)C)C(C)C)cc1	-1	0	·	0	-7	3	·	·
CCOc1cc(CNCCO)cc(Br)c1OCc1ccc(Cl)cc1	10	-1	4	14	25*	-13	16	8
Cc1cccc(NC(=O)CN2C(=O)N/C(=C\c3cccn3-c3cccc(C(=O)O)c3)C2=O)c1	33	2	-1	-2	9	4	·	·
Cc1ccc2nc(-c3ccco3)c(Cc3ccccc3)n2c1	3	19	·	-8	38*	·	7	10
c1cnc(SCC2CCCCC2)c(-c2nc3ccccc3[nH]2)c1	0	-7	·	·	·	·	·	·
C=CCNC(=O)/C(C#N)=C/c1cc(Br)ccc1OC	0	-3	-8	6	43*	-4	56*	45*
O=c1c(-c2ccco2)nc2ccccc2n1C(c1ccccc1)c1nc2ccccc2[nH]1 (configuration not stated)	29	10	·	-5	36*	·	28*	16*
CCCSc1nc(NCc2ccco2)c2c3c(sc2n1)COC(C)(C)C3	15	3	-3	4	28*	-1	7	5
O=c1c(-c2ccco2)nc2ccccc2n1C(CCc1ccccc1)c1nc2ccccc2[nH]1 (configuration not stated)	32	5	·	0	72*	·	55*	10
Nc1ccc(S(=O)(=O)Nc2cnc3ccccc3n2)cc1	4	-2	·	5	-3	-10	·	·
CCN1C(=O)N[C@H]2C[C@@H](c3ccccc3)[C@@H](C)[C@@H](C(=O)N3CCCC3)C[C@H]21	0	3	·	·	·	·	·	·
CC(C)NC(=O)CN1CCN(Cc2nc(C(c3ccccc3)c3ccccc3)no2)CC1	-7	-3	-7	4	-4	-6	·	·
SMILES	rCAG binder	PRMT1 inh	TLR4-MyD88 BLA	NOD2-RIPK2 inh	ABHD5-PLIN5 inh	TLR9-MyD88 inh	ABHD5 PLIN5 conf	HNF4 split-luc
CCOC(=O)c1c(-c2ccc(C)o2)csc1NC(=O)COC(=O)c1ccc(NC(N)=O)cc1	16	18	-8	10	38*	-5	21	44*
Cc1cc(C(=O)O)ccc1-c1ccc(/C=C2\NC(=O)N(Cc3ccccc3Cl)C2=O)o1	·	·	-10	-2	-1	-5	·	·
O=C(C[n+]1cccc(C(=O)N/N=C/c2cccc([N+](=O)[O-])c2)c1)c1ccccc1	16	3	·	-3	0	-4	·	·
O=C(NCc1ccccc1)c1cc(C2COCCN2S(=O)(=O)c2ccccc2)on1 (configuration not stated)	1	0	·	13	-10	·	·	·
Cc1cccc(C)c1NC(=O)C(c1ccc(C#N)cc1)n1c(=O)c(-c2ccco2)nc2ccccc21 (configuration not stated)	29	9	·	-12	50*	·	63*	8
NC(=O)C(C(=O)/C=C/c1ccc(Cl)cc1)=C1SCCS1	3	-4	·	7	34*	-7	56*	34*
O=C1C(Sc2ccccc2)=C[C@@]2(O)CC[C@@H](O)[C@]1(Sc1ccccc1)[C@H]2O	6	10	·	-1	26*	·	33*	43*
Cc1cc(Sc2nnc(N)s2)c2ccccc2n1	-1	2	·	6	23*	-5	38*	58*
Cn1cc(-c2csc(C(O)c3ccc(F)c(F)c3)n2)cn1 (configuration not stated)	1	3	·	3	-6	·	·	·
COc1ccccc1C(=O)NC(=O)CSc1nc(C)cs1	-1	-3	·	-11	7	0	·	·
CC(C)N(C(C)C)S(=O)(=O)c1ccc(N2CCc3ccccc3C2)nc1	3	0	·	0	39*	-6	30*	26*
CC(=O)Nc1nc2ccc(S(=O)(=O)N3CCCCC3)cc2s1	4	0	·	-3	3	7	·	·
COC(=O)C(C(=O)OC)C(C)C(C(=O)OC)C(=O)OC	0	1	0	2	-4	-5	·	·
CSc1ncc(Cl)c(C(=O)Nc2cccc(C)c2)n1	0	-1	2	-3	1	5	·	·
